HCV inh = inhibitors of hepatitis C virus infection | 340,000 compounds, 3.4% hits | Huh7.5.1 HCVcc-Cre infection, luciferase reporter, 44 h | AID 651820 | Potency, µM (doses to about 41.8 µM), without a hit: at the highest dose activity change, negative = inhibition, actives largely listed as inhibitors
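Cells (1,000/well) were plated 4 h before compound, then infected with HCVcc-Cre virus (~0.5 moi). After 44 h further culture, infection was read as luciferase luminescence following a 15 min substrate incubation at room temperature.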
AmpC detergent = blocks E. coli AmpC beta-lactamase in detergent assay; AmpC hydrolysis of nitrocefin, absorbance 480 nm, 0.01% Triton; Potency, µM (top dose mostly 114 µM), for inactives: top-dose activity change, negative = inhibition, usual class: inhibitors; 370,000 compounds, 0.041% hits; AID 485294;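 note: 0% = no-compound wells and -100% = no-enzyme wells; nearly all actives have a fitted effect of over 25% in size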
Target sequence (P00811 whole entry, looked up): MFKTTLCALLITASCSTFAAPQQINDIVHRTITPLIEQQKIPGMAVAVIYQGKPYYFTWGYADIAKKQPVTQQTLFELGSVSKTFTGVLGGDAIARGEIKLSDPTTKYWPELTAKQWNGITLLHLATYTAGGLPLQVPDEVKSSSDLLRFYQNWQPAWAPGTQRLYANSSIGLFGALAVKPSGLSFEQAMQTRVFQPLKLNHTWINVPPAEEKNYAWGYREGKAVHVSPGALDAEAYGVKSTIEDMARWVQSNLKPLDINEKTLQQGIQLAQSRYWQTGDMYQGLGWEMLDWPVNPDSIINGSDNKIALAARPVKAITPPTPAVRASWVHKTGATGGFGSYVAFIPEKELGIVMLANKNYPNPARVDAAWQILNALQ
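AmpC (5.3 nM in the dispensed reagent) in 20 mM phosphate pH 7.0 with 0.01% (detergent screen) or 0.0001% Triton X-100 was preincubated with compounds for 15 min at room temperature. Nitrocefin was then added from an 800 uM solution, and hydrolysis was followed at 480 nm.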
Pf growth 96h = inhibits malaria parasite growth, 96 h; P. falciparum luciferase reporter growth, 96 h; Potency, µM (top dose mostly 28.7 µM), for the others: at the top dose activity change, negative = inhibition, actives largely listed as inhibitors; 320,000 compounds, 6.9% hits
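Parasite growth measured via integrated firefly luciferase reporter in P. falciparum. Infected erythrocytes at 2% hematocrit, 0.05% parasitemia final were treated 96 hours at 37 C under 5% CO2, and luminescence was read.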
AMA1-RON2 inh = inhibitors of Plasmodium falciparum AMA1-RON2 interaction. AlphaScreen AMA1-biotinylated RON2 peptide binding. Potency, µM (series often up to 58.2 µM), for inactives: top-dose activity change, negative = inhibition, usual class: inhibitors. 360,000 compounds, 0.2% hits;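 note: 0% = vehicle wells and -100% = peptide control; nearly all actives have a fitted effect of over 45% in size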
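AMA1 (3D7) with his tag at 25 nM final met compounds first, then biotinylated RON2 peptide at 25 nM; detection used donor plus acceptor beads, 10 µg/mL apiece, read by AlphaScreen after 30 min at room temperature.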
AmpC inh no detg = inhibitors of E. coli AmpC beta-lactamase without detergent; AID 485341; P00811; 330,000 compounds, 0.52% hits; Potency, µM (doses to about 57.1 µM), for inactives: at the top dose activity change, negative = inhibition, usual class: inhibitors; AmpC nitrocefin hydrolysis, absorbance 480 nm, 0.0001% Triton;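 note: plate controls were no compound for no effect and no enzyme for full effect; nearly all actives have a fitted effect of over 20% in size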
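20 mM phosphate pH 7.0 + 0.01% (detergent screen) or 0.0001% Triton X-100; 5.3 nM AmpC reagent; cpd preinc 15 min RT; nitrocefin (800 uM stock) to start; A480 q20 s × 4 min; Activity was normalised to no-enzyme and no-compound control wells.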
Pf growth 48h = inhibits P. falciparum growth in the first generation, 48 h; Potency, µM (top dose mostly 28.7 µM), without a hit: at the highest dose activity change, negative = inhibition, actives largely listed as inhibitors; 310,000 compounds, 5.9% hits; P. falciparum luciferase growth in erythrocytes, 48 h; AID 504832
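First compound was added to culture medium, then infected red cells at 0.1% parasitemia and 2% hematocrit (final). After incubation at 37 C under 5% CO2, luciferase detection reagent was dispensed and light output recorded.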
An asterisk follows results filed as active; ? = inconclusive; nt = no result shown; [ ] = another dose, or the depositor's remark. A selection: hits, their analogues and other compounds. The true share with any hit is near 11%. Calls come from the whole dose curve; as a rule, active = well fitted curve in the direction sought with a large enough effect; inconclusive = small, poorly fitted or top-dose-only effect, or another doubt; inactive = no such curve, though single readings can be large; an effect the other way counts as inactive or inconclusive. Unless noted, % is set by controls: 0 for no effect and ±100 for the full control effect; potency is the fitted concentration of half-maximal effect.

SMILES	HCV inh	AmpC detergent	Pf growth 96h	AMA1-RON2 inh	AmpC inh no detg	Pf growth 48h
CCOC(=O)c1cc2c(=O)n3ccccc3nc2n(C(C)C)c1=NC(=O)C(C)(C)Oc1ccc(Cl)cc1	nt	8%	nt	nt	nt	nt
COc1ccc(Nc2nc(N3CCCC3)nc3ccccc23)c(OC)c1	3.2µM*	-11%	nt	-4%	41%	6.6µM*
Cc1ccc(CCNC(=O)C2CCN(C(=O)N(C)C)CC2)cc1	11%	?	1.3µM*	-1%	-4%	nt
Cc1ccccc1S(=O)(=O)Cc1ccc(C(=O)NCc2cccnc2)o1	10%	-18%	9.3µM*	18%	-4%	-8%
COc1ccc(NC(=O)CCc2nnc3ccc(N4CCC(C)CC4)nn23)cc1OC	15%	-6%	4.1µM*	-5%	128%	-1%
Cc1cccc(C(C)C)c1NC(=O)c1ccc2c(c1)CCCN2S(C)(=O)=O	nt	15%	nt	nt	nt	nt
O=C(Cn1cnc([N+](=O)[O-])c1)c1ccc(F)cc1	2%	?	106%	8%	-5%	-100%
CS(=O)(=O)c1nc(-c2ccccc2)cc(C(F)(F)F)n1	10µM*	?	11%	-8%	-13%	-17%
Cc1sc2nc(CN3CCCCC3)nc(Nc3ccc4c(c3)OCCO4)c2c1C	4%	4%	?	-3%	1%	9.3µM*
COc1cc(NC(=O)C2CCN(c3nc4ccccc4nc3C(F)(F)F)CC2)cc(OC)c1	nt	7%	nt	nt	nt	nt
C=CC(=O)Nc1cccc(Oc2ccnc(Nc3ccc(N4CCN(C)CC4)cc3)n2)c1	-21%	nt	nt	?	nt	nt
CCn1ccnc1[C@@H]1C[C@H]2CN(Cc3ccccc3OC)C(=O)[C@]23CCCN13	29%	3%	9.3µM*	12%	6%	11%
CC(C)CC(=O)c1c[nH]c(C(=O)NCc2cccnc2)c1	4%	-5%	?	0%	-13%	10µM*
CN(C)c1ccc(-[n+]2c(-c3ccccc3)cc(-c3ccccc3)cc2-c2ccccc2)cc1	7.1µM*	5%	?	-26%	88%	?
O=C(Cn1nnc2ccccc21)OCC(=O)c1ccccc1	3%	-2%	4.1µM*	-21%	-13%	-7%
CCc1ccccc1NC(=O)CSc1nc2c(c(=O)[nH]1)CN(Cc1ccccc1OC)CC2	nt	13%	nt	nt	nt	nt
CCC(=O)N1CCc2cc(Br)cc(S(=O)(=O)N3CCC(C(=O)NCCCOC(C)C)CC3)c21	-11%	10%	?	15%	188%	2.9µM*
O=C(Nc1ccc2c(c1)CCCN2C(=O)c1ccco1)c1cc([N+](=O)[O-])ccc1Cl	?	-16%	?	-16%	-46%	15µM*
Cc1cc(C)c2c(NC(=O)CCl)nn(C)c2n1	?	-1%	1.9µM*	-7%	-6%	3.7µM*
O=C(CCSc1nc2ccccc2s1)N/N=C/c1c(O)ccc2ccccc12	3.2µM*	?	2.9µM*	60%	-44%	?
CCN1CCN(S(=O)(=O)c2ccc(Cl)c(C(=O)N(CC)CC(=O)Nc3ccc(OC)cc3)c2)CC1	11%	-3%	13µM*	-14%	-14%	-13%
CCN(CC)c1ccc(C=Nc2ccccc2)c(O)c1	-6%	-10%	?	-13%	-9%	?
O=C(Nc1nccs1)c1ccc([N+](=O)[O-])cc1Cl	3%	4%	10µM*	21%	-17%	55%
Cc1ccc(C)c(OCC(=O)Nc2ccc3c(c2)OCO3)c1C	11µM*	3%	-24%	0%	-16%	-29%
CC1CN(S(=O)(=O)c2ccc(NC(=O)c3cc(-c4ccccc4O)n[nH]3)cc2)CC(C)O1 (centres undefined)	8.9µM*	?	0.93µM*	124%	-12%	1.7µM*
SMILES	HCV inh	AmpC detergent	Pf growth 96h	AMA1-RON2 inh	AmpC inh no detg	Pf growth 48h
Cc1noc(C)c1C(=O)Nc1ccc(F)cc1	6%	4%	20%	5%	-7%	12%
Cn1cnc(S(=O)(=O)N2CCCC(C(=O)Nc3cccc(C#N)c3)C2)c1 (centres undefined)	nt	12%	nt	nt	nt	nt
COc1ccc(CNC(=O)Cn2cnc3c(SC)nc(N)nc32)cc1	8.9µM*	nt	nt	-2%	-1%	nt
O=C(CSc1nnc(Cc2ccccc2)o1)N1CCCc2ccccc21	?	-1%	?	-1%	-11%	-8%
Cc1cc(Cl)ccc1NC(=O)c1cc(S(=O)(=O)N2CCOCC2)cn1C	nt	3%	nt	nt	nt	nt
Cc1ccc(C(=O)N(CC(=O)NC2CCCC2)c2ccccc2C)s1	?	-8%	14%	-4%	-3%	-16%
CCOc1ccccc1N1CCN(C(=O)c2c(-c3ccccc3Cl)noc2C)CC1	?	4%	-9%	16%	265%	9.3µM*
O=C(CSc1nnc2ccc(-c3ccncc3)nn12)Nc1ccc(F)cc1	16%	?	?	2%	11%	12µM*
Cc1c(C(=O)N(C)C)sc2c1c(=O)n(-c1ccccc1C(F)(F)F)c(=O)n2Cc1ccccc1C#N	nt	-2%	nt	nt	nt	nt
CCn1nc(CC(=O)O)c2ccccc2c1=O	-1%	2%	-28%	39%	-20%	28%
COc1ccc(N/C=C/C(=O)c2ccccc2)cc1	-7%	-12%	426%	1%	-21%	303%
CC(=O)Nc1ccc(S(=O)(=O)NCCc2csc(-c3cccnc3)n2)cc1	4%	3%	8.3µM*	-13%	1%	-9%
O=S(=O)(NCc1cccc(Br)c1)c1ccc(-c2cc(C(F)(F)F)on2)s1	nt	0%	nt	nt	nt	nt
Cc1cccc(OCCSc2nc3ccc(NC(=O)COc4ccccc4F)cc3s2)c1	nt	2%	nt	nt	nt	nt
O=C(NC1CCCCC1)C(c1cccs1)N(C(=O)Cc1c[nH]c2ccccc12)c1ccc(F)cc1 (centres undefined)	16%	-10%	?	13%	-27%	1%
CN(C)C(=O)Oc1cccc2c(OC(=O)N(C)C)cccc12	15%	2%	nt	6%	2%	5%
OCCC1CN(Cc2ccc3nsnc3c2)CCN1CCc1ccccc1 (centres undefined)	-11%	6%	12µM*	-17%	21%	-5%
CCN(CC)S(=O)(=O)c1cccc(-c2nnc(SCCOc3ccccc3C)o2)c1	13µM*	3%	?	25%	10%	?
O=C(O)Cc1c(-c2ccccc2)c2cc(Cl)ccc2[nH]c1=O	-10%	0%	-22%	8%	-24%	9%

Screening results as filed in PubChem BioAssay.
